# Reference: article PMC5540273 (PLoS ONE, 2017)
# What was measured:
# Details in all cases: concentration: 1 μM,replicates: in singlicate; n = 1
# ZAK = test system: ZAK
# ZAP70 = test system: ZAP70
# p38-alpha = test system: T1, p38-alpha
# T1 construct: gene MAPK14
# p38-beta = test system: T2, p38-beta
# T2 construct: gene MAPK11
# p38-delta = test system: p38-delta
# p38-gamma = test system: T3, p38-gamma
# T3 construct: gene MAPK12
# 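Also: KINOMEscan kinase panel screen.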
Compound,%Inh (ZAK) [%],%Inh (ZAP70) [%],%Inh (p38-alpha) [%],%Inh (p38-beta) [%],%Inh (p38-delta) [%],%Inh (p38-gamma) [%]
O=C(Nc1ccccc1)c1cccc(Oc2ccc3nccn3n2)c1,0,0,0,0,0,3
Cn1cc(-c2cccc3c(N)c(C(N)=O)nnc23)cn1,0,9,2,16,6,27
O=C(Nc1cccc(C(F)(F)F)c1)c1cccc(Oc2ccc3nccn3n2)c1,35,15,0,0,0,27
Cn1ccc2ncnc(Oc3ccc(NC(=O)Nc4cncc(C(F)(F)F)c4)c(Cl)c3)c21,0,0,47,30,0,0
Cc1n[nH]c2cc(Nc3ccnc(Nc4cccc(CN5CCOCC5)c4)n3)ccc12 [GW682569],14,17,11,0,28,0
CCNCC(Cc1ccccc1)NC(=O)c1cc(Br)c(-c2ccnc3[nH]ccc23)s1.Cl.Cl (stereo not drawn) [GSK1383280],15,0,11,0,53,0
C[C@@H]1CCN(C(=O)N2CCCC2)C[C@@H]1N(C)c1ncnc2[nH]ccc12,12,0,5,2,25,10
COc1ccc(Nc2nccc(N3CCC(NC(=O)c4cccc(C#N)c4)C3)n2)cc1 (stereo not drawn) [GSK1379730],26,0,5,0,38,0
CC(=O)Nc1ccc(-c2cc3ncnc(SCC(=O)O)c3s2)cc1,40,2,12,1,29,0
Cc1ccc(CC(=O)N2CCc3cc(-c4cn(C)c5ncnc(N)c45)ccc32)cc1 [GSK2634758],21,0,0,0,8,0
CN(c1ccc2c(c1)nc(NCc1ccc(F)cc1)n2C)c1ccnc(Nc2ccc(CS(C)(=O)=O)cc2)n1.Cl [GW813244],41,13,13,6,0,44
O=C(Nc1cccc(Oc2ccc3nccn3n2)c1)Nc1cccc(C(F)(F)F)c1,97.8,3,17,12,0,19
CCOC(=O)N1CCC(n2cnc(-c3ccc(F)cc3)c2-c2ccnc(N)n2)CC1 [SB-219952],9,14,95.3,34,0,23
COc1cc2nccc(Nc3ccc(Oc4ccccc4)cc3)c2cc1OC.Cl [GI261656],55,0,0,0,20,0
O=C(Nc1n[nH]c2cc(-c3ccco3)ccc12)C1CC1 [SB-737447],0,0,0,0,3,26
Cc1nnc(-c2ccc3occ(-c4ccc(S(C)=O)cc4)c3n2)o1 (stereo not drawn),0,0,0,0,0,0
Cc1ccc2c(-c3ccnc(Nc4ccc(C(F)(F)F)cc4)n3)cnn2n1 [GW819776],0,15,0,0,0,44
N#Cc1cccc(C(=O)NC2CCN(c3ccnc(Nc4ccc(F)cc4)n3)C2)c1 (stereo not drawn) [GSK1379708],0,0,35,0,38,0
CNC(=O)c1ccccc1Nc1nc(Nc2cccc(CS(C)(=O)=O)c2)ncc1C.O=CO [GSK1520489],0,0,0,0,2,0

Compound,%Inh (ZAK) [%],%Inh (ZAP70) [%],%Inh (p38-alpha) [%],%Inh (p38-beta) [%],%Inh (p38-delta) [%],%Inh (p38-gamma) [%]
c1ccc(Oc2ccc(Nc3ccnc4ccc(-c5ccccn5)cc34)cc2)cc1 [GW407034],53,0,0,4,19,0
COc1cc2ncn(-c3cc(OCC4CCCCC4)c(C(N)=O)s3)c2cc1OC [GSK204559],7,0,0,0,28,0
Cl.c1ccc(Oc2ccc(Nc3ccnc4cc(-c5ccc(CN6CCNCC6)o5)ccc34)cc2)nc1 [GW567142],60,0,12,0,39,5
COc1cccc(CNC(=O)NC2CCN(c3ccnc(Nc4cc(OC)c(OC)c(OC)c4)n3)C2)c1 (stereo not drawn) [GSK1379765],26,43,12,0,44,1
Cn1ccc2ncnc(Oc3ccc(NC(=O)Nc4cccc(C(F)(F)F)c4)c(Cl)c3)c21,14,0,0,44,35,10
COc1cc(Nc2nccc(N3CCC(NC(=O)c4cccc(C#N)c4)C3)n2)cc(OC)c1OC (stereo not drawn) [GSK1379751],0,45,23,0,22,0
CCn1c(-c2nonc2N)nc2cncc(Br)c21 [SB-738004],15,9,6,0,0,7
C[C@@H]1CNc2c(sc3ccc4nc(-c5ccncc5)ccc4c23)C(=O)N1,0,0,0,8,11,16
FC(F)(F)c1cc(Br)cc(Nc2nccc(-c3cnn4ncccc34)n2)c1 [GW810578],16,0,0,0,0,41
O=C(NOCC1CC1)c1cc(Br)c(F)c(F)c1Nc1ccc(I)cc1Cl,0,0,0,1,35,0
NC(=O)c1ccc(-c2cc3ncnc(SCC(=O)O)c3s2)cc1,0,0,0,2,24,0
COC(=O)Nc1nc2cc(Oc3ccc(NC(=O)Nc4cc(C(F)(F)F)ccc4Cl)cc3)ccc2[nH]1.Cl [GW697465],98.4,0,83,45,48,0
CCn1c(-c2nonc2N)nc2cncc(CNC3CCNCC3)c21.Cl [SB-747651],7,32,0,0,44,10
Cl.Nc1n[nH]c2cc(-c3ccccn3)ccc12 [GSK2189892],14,0,0,0,22,4
COC(=O)c1cccc(NC(=O)NC2CCN(c3ccnc(NCc4ccc(F)cc4)n3)CC2)c1 [GSK1379860],0,0,0,0,34,0
CC(C)S(=O)(=O)N1CCN(Cc2ccc3c(c2)nc(NC(=O)c2ccsc2)n3C[C@H](O)c2ccccc2)CC1 [GW635815],1,0,6,4,47,0
C[C@@H](Oc1cc(-n2cnc3ccc(-c4ccncc4)cc32)sc1C(N)=O)c1ccccc1Cl [GSK483724],21,61,1,0,39,0
CC(C(=O)NC1CCN(c2ccnc(Nc3ccc(F)cc3)n2)C1)c1ccc(Cl)cc1 (stereo not drawn) [GSK1379713],5,0,8,0,5,0
